Assay outcomes: PubChem BioAssay, several laboratories
Shown are actives, neighbours in structure and some others; about 2.9% of the full set was active somewhere.
MITF TRPM1 inh: inhibitors of MITF-driven TRPM1 promoter in melanoma cells; SK-MEL-5 TRPM1 promoter luciferase, 24 h; inhibition, % at 12.5 µM; 330,000 compounds, 0.83% hits; AID 488899;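 active = mean inhibition across replicates of 60% or more, whatever share of single replicates reaches that level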
Peg3 prom inh: Peg3 promoter activity inhibition. inhibition, % at 20 µM. HeLa PEG-Prom luciferase reporter, luminescence, overnight. 360,000 compounds, 1.7% hits;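 active = inhibition of at least 50% at 20 µM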
KKLEB tox: reduces viability of KKLEB cystic fibrosis airway cells; KKLEB CF airway cells viability, ATPlite luminescence, overnight; stronger effect = lower value; cells stimulated with P. aeruginosa culture filtrate; 360,000 compounds, 0.36% hits; activity change (cytotoxicity), % at 5 µM;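 active = corrected activity change at or below -50% at 5 µM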
Shn3 3UTR inh: Schnurri-3 reporter inhibition in Clone20 osteoblasts | inhibition, % at 12.5 µM | AID 588674 | 360,000 compounds, 0.52% hits | Clone20 osteoblast Shn3 3'UTR firefly luciferase, 24 h;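 active = mean inhibition of at least 75% with every replicate also reaching 75%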;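 also: 0% = median of neutral control wells and 100% = pilot-screen positive control compound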
EBV LMP1 NFkB: Epstein-Barr LMP1 NF-kappaB reporter inhibition. inhibition, % at 12.5 µM. 350,000 compounds, 0.69% hits. AID 504558. LMP1-induced NF-kappaB luciferase reporter cells, luminescence; in the data active = inhibition above about 41%;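 also: 0% = neutral control wells and 100% = reference inhibitor control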
CF NFkB inh: cystic fibrosis NF-kB activation inhibition. KKLEB NF-kB-GFP reporter, PAF-induced, GFP fluorescence overnight. inhibition, % at 5 µM. 360,000 compounds, 0.86% hits. AID 588850;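 active = at least 50% inhibition at 5 µM, scaled per plate between neutral and stimulator controls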;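 also: PAF is a Pseudomonas aeruginosa culture filtrate used as stimulus; plate controls were PAF-stimulated DMSO wells for no effect and unstimulated DMSO wells for full effect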
Active calls of the source: *; ? = inconclusive; . = no result given; ! = a repeat was not active.

SMILES	MITF TRPM1 inh	Peg3 prom inh	KKLEB tox	Shn3 3UTR inh	EBV LMP1 NFkB	CF NFkB inh
CCN(CC)C(=O)c1cccc(-c2csc(C(C)(NC(C)=O)c3ccc(OC)cc3)n2)c1 (stereo not drawn)	.	18.5	-3.5	3.9	.	13.4
CCCCn1c(=N)n(CCOc2ccc(C)cc2)c2ccccc21	64.1*	100.1*	-2.6	32.2	-0.6	3.6
Cc1nc(NC(=O)/C=C/c2ccccc2)sc1C(=O)Nc1ccccc1Cl	0.8	-16.8	5.3	-2.4	-0.4	1.6
O=C1/C(=C/c2ccccc2[N+](=O)[O-])COc2ccccc21	84.5*	105.6*	-70.7*	30.9	?	86.1*
Cc1ccc(-c2c[n+]3c(n2-c2ccccc2)CCC3)cc1	48.0	34.7	-15.2	90.6*	18.9	-11.0
COC(=O)[C@H](Cc1ccccc1)NC(=O)Cn1cnc(C(=O)Nc2ccc(C)c(C)c2)n1	9.0	-7.3	6.4	12.9	12.9	2.9
O=Nc1c(O)[nH]c2ccc(Cl)c(Cl)c12	40.3	57.0*	18.9	3.6	8.4	40.9
CCSc1ccccc1C(=O)N1CCCC1	-5.7	12.4	0.4	-5.0	-1.5	11.6
CCNC(=O)C1CCCN(C(=O)c2ccco2)CC1 (stereo not drawn)	.	-5.8	9.9	3.8	.	0.7
CC1Cc2ccccc2N1C(=O)c1cc2sccc2n1Cc1ccc(F)cc1 (stereo not drawn)	13.2	54.0*	-7.0	16.1	-9.0	16.9
CCc1ccc2nc(N(CCCN(C)C)C(=O)c3ccc(S(=O)(=O)N4CCc5ccccc5C4)cc3)sc2c1	39.5	28.4	-97.6*	1.5	-31.8	66.6*
Nc1cc(Br)cc2c1[nH]c(=O)c1ccccc12	.	-10.4	5.3	3.1	-1.0	-37.8
CC(=O)Nc1ccc(C=NNC(=O)c2ccc(NS(=O)(=O)c3cccs3)cc2)cc1	-2.2	99.8*	7.7	-0.4	7.7	-10.3
Cc1nc(SCC(=O)NCc2ccc3c(c2)OCO3)nc(C)c1C	4.9	1.7	1.3	-14.7	2.1	7.6
CCOC(=O)c1c(C)n(-c2ccc(C)cc2)c2ccc(OCC(O)CN3CCN(C)CC3)cc12 (stereo not drawn)	35.3	78.5*	-8.5	-1.2	-0.7	4.3
CC(=O)Nc1cccc(-c2ccnc3c2CC(C(=O)Nc2ccc(C(C)C)cc2)O3)c1 (stereo not drawn)	.	29.9	1.8	8.4	.	-26.0
CC(=O)Nc1ccc2nc(NC(=O)c3ccc([N+](=O)[O-])o3)sc2c1	50.7	-2.7	-23.9	3.0	-6.8	81.1*
C=C(C(=O)c1ccccc1)C(c1ccccc1)C(C)C(=O)c1ccccc1 (stereo not drawn)	9.8	38.0	-12.6	-3.8	-45.3	-0.1
CCC(C)C(=O)C(=O)N1CCC(n2nccc2NC(=O)CCOc2ccccc2)CC1 (stereo not drawn)	.	-39.2	-6.7	-8.3	-9.0	11.2
COc1ccc2[nH]c(=O)c(CN(Cc3cccs3)S(=O)(=O)c3c(C)ccc4nsnc34)cc2c1	8.2	59.4*	-21.1	75.1	25.7	96.7*
Cc1ccc(-n2nnc3c(=O)n(CC(=O)NCc4ccco4)cnc32)cc1	.	21.2	-22.6	-20.9	-1.6	33.0
COc1ccc(-c2c[n+]3c4n2CCCCC4=C(c2ccc(Br)cc2)C3)cc1	76.1*	45.7	-4.5	23.8	3.8	6.7
CNc1ccc(/C=C2\COc3ccccc3C2=O)cc1[N+](=O)[O-]	-26.3	-154.4	-24.6	-26.3	-13.6	35.3
C/C(=N\NC(=O)c1ccc(NS(=O)(=O)c2cccs2)cc1)c1ccc(Cl)cc1	-12.3	6.0	-2.8	14.5	-1.6	6.7
CCN(Cc1ccccc1)S(=O)(=O)c1ccc(C(=O)N(CCCN(C)C)c2nc3cc(OC)ccc3s2)cc1	62.8*	-11.1	-0.2	8.7	-0.1	11.9
SMILES	MITF TRPM1 inh	Peg3 prom inh	KKLEB tox	Shn3 3UTR inh	EBV LMP1 NFkB	CF NFkB inh
NCC1CCN(c2nc3ccccc3c3c2CCCC3)CC1	4.2	102.1*	-3.0	0.4	-3.3	14.7
Cc1ccc(NC(=O)C2SC(=Nc3ccccc3)C(C(=O)Nc3ccc(Cl)cc3)=C2N)cc1 (stereo not drawn)	14.7	-9.4	5.0	2.2	-7.1	-3.1
N#C/C(=C(/O)COc1ccc(Cl)cc1)c1nc2ccccc2s1	5.9	-8.2	-34.4	5.7	5.1	50.4*
CCN(CC)S(=O)(=O)c1cc(OC)ccc1N=Nc1ccc(O)c2ncccc12	70.6*	42.2	-20.1	90.5*	-1.2	18.9
O=[N+]([O-])c1ccc(/C=N/n2c(CO)nc3ccccc32)s1	72.0*	44.5	-8.3	-13.8	-25.0	21.6
Cc1cc(Br)cn2c(Cc3cccc(F)c3)c(-c3ccc(Cl)cc3)nc12	.	38.8	-23.1	-6.0	.	42.6
NC(Cc1ccc(F)cc1)c1csc(NC(=O)NC(c2ccccc2)c2ccccc2)n1 (stereo not drawn)	.	96.2*	-30.9	39.5	.	31.3
CCOC(=O)CC[C@H](NC(=O)Cn1cnc2c(NCc3ccccc3)ncnc21)C(=O)OCC	5.0	26.9	-2.5	-2.3	13.8	-10.0
CC(C)C#Cc1ccc2c(c1)O[C@@H](CN(C)S(=O)(=O)c1cn(C)cn1)[C@@H](C)CN([C@H](C)CO)S2(=O)=O	.	-3.8	6.3	9.6	-6.0	-16.4
CCCC(=O)N(Cc1cc2cc(OC)ccc2[nH]c1=O)c1ccccc1OC	.	-4.6	2.0	-7.0	-6.6	7.6
Cc1ccc(NC(=O)c2cccc(Oc3ccc([N+](=O)[O-])cc3)c2)c(C(=O)O)c1	-9.3	19.6	-3.7	-39.3	9.0	5.3
Cc1ccc(CNc2nc(-c3cccnc3)nc3ccccc23)cc1	6.1	28.8	3.5	29.6	-4.7	2.2
CN(C)Cc1ccccc1CNC(=O)c1ccc(Cl)c(S(=O)(=O)NC2CC2)c1	.	1.6	17.8	-31.6	3.4	-20.1
Cc1ccc(OC(=O)c2oc3ccc(F)cc3c2C)c(C)c1	-0.2	-52.8	-69.0*	-37.8	-2.6	53.3*
CC(C)c1ccc(NC(=O)CSc2nc(=O)[nH]c3c2CCCC3)cc1	18.9	15.9	-28.9	16.3	-6.7	47.8
CN(C[C@H](c1ccccc1)N(C[C@H](Cc1ccccc1)N(CCc1ccccc1)N=O)N=O)N=O	-8.5	8.7	11.6	16.4	5.0	10.4
CC(C)CNC(=O)C1(C)CCCN1C(=O)c1c(Cl)cccc1Cl (stereo not drawn)	.	-4.7	-1.6	-6.5	.	-11.9
CCCCN1C=CC(=C2C(=O)c3ccccc3C2=O)C=C1	95.5*	109.8*	-72.4*	91.2*	75.0*	3.7
Cc1onc(-c2c(Cl)cccc2Cl)c1C(=O)N[C@@H]1C(=O)N2[C@@H]1SC(C)(C)[C@@H]2C(=O)O	17.2	-4.9	2.8	91.0*!	74.8*!	-25.5
O=C(COc1ccc2ccccc2c1)NCCNC(=O)COc1ccc2ccccc2c1	13.9	13.0	-6.1	7.8	53.7*	-6.7
